The text below walks through data of PubChem BioAssay (NCI).

The panel holds about 83,000 compounds, 20% with a hit somewhere; the sample as a whole holds those more often.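 Percent growth is the endpoint: 0 to 100 indicates growth inhibition (40 means 60% inhibition), 0 means no net growth, and negative values indicate cell death.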 Unmarked numbers belong to inactive results. Calls of active or inactive are those of the source. The calls were made as follows: active = growth percent below 10; inactive = the rest.

Holding throughout (experiment): NCI-60 one-dose screen, 48 h (100 = growth as untreated, 0 = no growth, -100 = all killed)
In one assay the test system is NCI-H23 lung. Particulars: 10 µM.
Another assay deals with HOP-92 NSCLC. Particulars: 10 µM.
The next assay has as its system NCI-H522 lung. Particulars: 10 µM.
The test system of another assay is K-562 leukemia. The note with it: 10 µM.
The test system of the next assay is MDA-MB-231 breast. The note with it: 10 µM.
The test system of another assay is RXF 393 renal. The note with it: 10 µM.
A further assay has as its system LOX IMVI melanoma. The note with it: 10 µM.
Another assay relates to UO-31 renal. Particulars: 10 µM.
The next assay concerns CCRF-CEM leukemia. The note with it: 10 µM.
A further assay concerns MOLT-4 leukemia. Particulars: 10 µM.
In another assay the test system is SR leukemia. Particulars: 10 µM.
A further assay has as its system HS 578T breast. Particulars: 10 µM.
The next assay relates to NCI/ADR-RES ovarian. The note with it: 10 µM.
A further assay concerns T-47D breast. The note with it: 10 µM.
The test system of another assay is SW-620 colon. The note with it: 10 µM.
In the next assay the test system is KM12 colon. Particulars: 10 µM.
The next assay has as its system MDA-MB-468 breast. Particulars: 10 µM unless noted.
For another assay, the system named is COLO 205 colon. Particulars: 10 µM.
In a further assay the test system is MCF7 breast. Particulars: 10 µM.
The next assay concerns OVCAR-5 ovarian. Particulars: 10 µM.

Turning to `CC[C@]12C=CCN3CC[C@@]4(c5ccc(OC)cc5N(C)[C@H]4[C@@](O)(C(=O)OC)[C@@H]1OC(=O)CCCC[P+](c1ccc(C)cc1)(c1ccc(C)cc1)c1ccc(C)cc1)[C@@H]32`, the growth with NCI-H23 lung was -92.4% (active); with HOP-92 NSCLC, -77.9% (active); in the assay with NCI-H522 lung it was -82.7% (active); with K-562 leukemia, 0.797% (active); in the assay on MDA-MB-231 breast it was -97.2% (active); in the assay on RXF 393 renal, -87.6% (active). The growth was -94.5% (active) in the assay on LOX IMVI melanoma; -96% (active) in the assay on UO-31 renal; -72.4% (active) in the assay on CCRF-CEM leukemia; -25% (active) in the assay with MOLT-4 leukemia; 25.8% in the assay on SR leukemia; -69.9% (active) with HS 578T breast. For the same compound, the growth in the assay with NCI/ADR-RES ovarian is 71.8%; with T-47D breast it was -64.5% (active); in the assay on SW-620 colon, -88.1% (active); in the assay on KM12 colon, -73.6% (active); with MDA-MB-468 breast it was -92.5% (active).
With `CC12OOC(C)(OO1)C2CCC(=O)NCCNc1ccnc2cc(Cl)ccc12` (stereo not drawn), the growth was 92.6% in the assay with NCI-H23 lung; 111% with HOP-92 NSCLC; -61.6% (active) in the assay with NCI-H522 lung; 73% in the assay with COLO 205 colon; 39.4% with K-562 leukemia; 96.6% with MDA-MB-231 breast. Further, the growth in the assay on RXF 393 renal was 102%; in the assay on LOX IMVI melanoma it was 3.57% (active); in the assay with UO-31 renal it was 76.1%; in the assay with CCRF-CEM leukemia it was 80.6%; in the assay on MOLT-4 leukemia, 98.6%; in the assay on SR leukemia it was 21.4%. Also, the growth is 99.8% in the assay with HS 578T breast; 80.8% in the assay on T-47D breast; 80.6% in the assay on SW-620 colon; 82.3% in the assay on MCF7 breast; 101% with KM12 colon; 82.7% in the assay on MDA-MB-468 breast.
As to `CC1=C(CCC=O)C2=C(C)C3(CC3)[C@@](C)(O)C(=O)C2=C1`, the growth in the assay on NCI-H23 lung was -86% (active); in the assay with HOP-92 NSCLC, -64.3% (active); in the assay on NCI-H522 lung, -90% (active); with MDA-MB-231 breast it was -99.2% (active); in the assay with RXF 393 renal it was -95.3% (active); with LOX IMVI melanoma, -94.8% (active). Also, the growth in the assay on UO-31 renal is -99.7% (active); with CCRF-CEM leukemia it was -15.3% (active); in the assay on OVCAR-5 ovarian, -95.8% (active); with HS 578T breast, -8.94% (active); with T-47D breast, -41.3% (active); in the assay with SW-620 colon, -74.9% (active). For the same compound, the growth is -72.9% (active) in the assay with KM12 colon and -86.5% (active) in the assay on MDA-MB-468 breast.
Turning to `C[C@H]1[C@H](OC(=O)CCC(=O)N(CCCc2cn(-c3ccc(C#N)cc3)nn2)CCNc2ccnc3cc(Cl)ccc23)O[C@@H]2OC3(C)CC[C@H]4[C@H](C)CC[C@@H]1[C@@]24OO3`, the growth in the assay on NCI-H23 lung is 47.3%; in the assay with HOP-92 NSCLC, 7.07% (active); in the assay on COLO 205 colon, 14.5%; in the assay with K-562 leukemia it was 6.77% (active); with MDA-MB-231 breast it was 62.9%; in the assay with RXF 393 renal it was 40.1%. For the same compound, the growth is 13.3% with LOX IMVI melanoma; 15% in the assay with UO-31 renal; 15% with CCRF-CEM leukemia; 4.41% (active) in the assay on MOLT-4 leukemia; -14.5% (active) in the assay with SR leukemia; 43% with HS 578T breast. Moreover, the growth with NCI/ADR-RES ovarian was 28.4%; in the assay on T-47D breast it was 32.1%; in the assay on SW-620 colon it was 18.2%; in the assay with MCF7 breast, -28% (active); with KM12 colon it was 31.4%; with MDA-MB-468 breast, 46%.
Consider `O=C(/C=C/c1ccc(Cl)cc1)c1nc2ccccc2n1Cc1ccc(Br)cc1`, for which the growth is 61.9% in the assay with NCI-H23 lung; 40.2% in the assay on HOP-92 NSCLC; 76% with NCI-H522 lung; 13.6% with K-562 leukemia; 37.6% with RXF 393 renal; 42.6% with UO-31 renal. In addition, the growth was -10.9% (active) in the assay on CCRF-CEM leukemia; -0.283% (active) with MOLT-4 leukemia; 5.41% (active) with SR leukemia; 89.9% in the assay with OVCAR-5 ovarian; 62.6% in the assay with NCI/ADR-RES ovarian; 67.6% with KM12 colon. Besides, the growth in the assay on MDA-MB-468 breast is 9.05% (active).
Consider `CCOC(=O)C1=C(Nc2ccccc2)C(=O)OC12C(=O)Nc1ccccc12` (stereo not drawn), for which the growth in the assay with NCI-H23 lung was 97.3%; in the assay on HOP-92 NSCLC, 101%; in the assay with COLO 205 colon, 119%; in the assay on K-562 leukemia, 95.5%; with MDA-MB-231 breast it was 104%; in the assay with RXF 393 renal it was 119%. Besides, the growth with LOX IMVI melanoma was 94.3%; in the assay on UO-31 renal, 73.2%; in the assay on CCRF-CEM leukemia, 93.9%; in the assay with MOLT-4 leukemia, 108%; in the assay on SR leukemia, 97.3%; in the assay with OVCAR-5 ovarian, 103%. In addition, the growth is 106% in the assay with HS 578T breast; 107% in the assay on NCI/ADR-RES ovarian; 97.1% in the assay on SW-620 colon; 105% in the assay with KM12 colon; 129% with MDA-MB-468 breast.
Take `C[C@H]1[C@@H](Oc2ccc(-c3cn(-c4ccnc5cc(Cl)ccc45)nn3)cc2)O[C@@H]2OC3(C)CC[C@H]4[C@H](C)CC[C@@H]1[C@@]24OO3`: the growth with NCI-H23 lung is 28.4%; with HOP-92 NSCLC, 29.4%; in the assay with COLO 205 colon it was -50% (active); with K-562 leukemia it was 22.2%; with MDA-MB-231 breast it was 49.4%; in the assay with RXF 393 renal, 52.3%. For the same compound, the growth is 10.9% in the assay with LOX IMVI melanoma; 10.7% in the assay on UO-31 renal; 38.8% in the assay on CCRF-CEM leukemia; 17.5% with MOLT-4 leukemia; 12.2% in the assay on SR leukemia; 32.5% with HS 578T breast. The growth is 27% in the assay with SW-620 colon, 19.3% in the assay with MCF7 breast, 25.6% with KM12 colon and 36.9% in the assay with MDA-MB-468 breast.
On to `O=C(/C=C/c1cccc(Br)c1)c1nc2ccccc2n1Cc1ccc(Br)cc1`, for which the growth is -50.7% (active) in the assay with NCI-H23 lung; -48.8% (active) in the assay with HOP-92 NSCLC; -53.4% (active) in the assay with NCI-H522 lung; -2.19% (active) in the assay with K-562 leukemia; -81.2% (active) in the assay with RXF 393 renal; -57.3% (active) in the assay on UO-31 renal. Also, the growth with CCRF-CEM leukemia was -15.6% (active); with MOLT-4 leukemia, -6.66% (active); with SR leukemia it was -12.4% (active); in the assay with MCF7 breast it was -32.8% (active); in the assay on KM12 colon, 6.51% (active); in the assay on MDA-MB-468 breast, -58.5% (active).
On to `COc1cc2cc(C(=O)N3C[C@@H](CCl)c4c3cc(OC(=O)N3CCN(C)[C@@H]5CSSC[C@H]53)c3ccccc43)[nH]c2c(OC)c1OC`, for which the growth is -80.6% (active) with NCI-H23 lung; -40.2% (active) with HOP-92 NSCLC; -68% (active) in the assay with NCI-H522 lung; -6.55% (active) with K-562 leukemia; -51.3% (active) in the assay with MDA-MB-231 breast; -93.8% (active) in the assay on RXF 393 renal. For the same compound, the growth in the assay with LOX IMVI melanoma was -90.2% (active); with UO-31 renal, -52% (active); in the assay on CCRF-CEM leukemia, -23.1% (active); in the assay with MOLT-4 leukemia, -27.3% (active); in the assay with SR leukemia, -13.9% (active); with OVCAR-5 ovarian it was -20.4% (active). The growth in the assay with HS 578T breast is -36% (active); with NCI/ADR-RES ovarian, -56.1% (active); in the assay with T-47D breast, -11.8% (active); with SW-620 colon, -9.04% (active); in the assay on KM12 colon it was -9.39% (active); with MDA-MB-468 breast it was -86.3% (active).
